From article PMC6792352, “Limited Chemical Structural Diversity Found to Modulate Thyroid Hormone Receptor in the Tox21 Chemical Library” (Environmental Health Perspectives, 2019) come the findings set out here.

Structures can show the parent of a compound that is named as a salt. Where only a bound is given, the exact number is not on record here.

The test system of this assay is thyroid hormone receptor (endogenous TRα and TRβ). Details: species or system GH3-TRE-Luc (rat pituitary); GH3-TRE-Luc luciferase reporter, antagonist mode against 1 nM T3, loss of signal, qHTS. To be noted: read-out: Average AC50 (uM) GH3-TRE-Antag, antagonist mode, 1 nM T3, no GH3 cytotoxicity hit.
As to `Cc1cccc(C(C)(C)C)c1O` [2-tert-Butyl-6-methylphenol], the AC50 came to 75.7 µM.

Consider `COc1c(C)c2c(c(O)c1C/C=C(\C)CCC(=O)O)C(=O)OC2` [Mycophenolic acid], for which the AC50 is 0.537 µM. For `NCCN1CCNCC1` [1-(2-Aminoethyl)piperazine], the concentration at half-maximal activity (AC50) was > 90 µM.

As for `CC1(C)NC(=O)N(c2ccc([N+](=O)[O-])c(C(F)(F)F)c2)C1=O` [Nilutamide], the AC50 stood at 38.5 µM. `CSc1nc(NC2CC2)nc(NC(C)(C)C)n1` [Cybutryne]: the AC50 came to 67.1 µM.

Turning to `COC(=O)Nc1nc2ccc([S+]([O-])c3ccccc3)cc2[nH]1` (centres unmarked) [Oxfendazole], the AC50 is 12.2 µM. In the case of `O=c1oc2ccccc2c(O)c1Cc1c(O)c2ccccc2oc1=O` [Dicumarol] it was 12.7 µM; in that of `CC(C)CCC[C@@H](C)[C@H]1CC(=O)C2=C3CC[C@H]4C[C@@H](O)CC[C@]4(C)[C@H]3CC[C@@]21C` [Colestolone], 7.21 µM; in that of `S=C(NC1CCCCC1)NC1CCCCC1` [N,N'-Dicyclohexylthiourea], 58.2 µM. `CCc1cccc(C)c1N(C(=O)CCl)C(C)COC` (centres unmarked) [Metolachlor]: the AC50 was 77 µM. With `COc1cccc(C(=O)NN(C(=O)c2cc(C)cc(C)c2)C(C)(C)C)c1C` [Methoxyfenozide], the AC50 was 55.4 µM. In the case of `CNC(=O)c1ccccc1Sc1ccc2c(/C=C/c3ccccn3)n[nH]c2c1` [Axitinib] it was 0.777 µM.

`O=C(O)c1cc(Oc2ccc(C(F)(F)F)cc2Cl)ccc1[N+](=O)[O-]` [Acifluorfen]: the AC50 was 71.8 µM. In the case of `NC(=O)N(O)[C@@H]1C=C[C@H](Oc2cccc(Oc3ccc(F)cc3)c2)C1` [CJ-013790] it was 81.3 µM; in that of `CCO/N=C(\CC)C1=C(O)CC(c2c(C)cc(C)cc2C)CC1=O` (centres unmarked) [Tralkoxydim], > 90 µM. The figure for `c1ccc2c(c1)ccc1ccccc12` [Phenanthrene] is 50.1 µM.

As for `Cc1cccc(Nc2ccccc2)c1` [3-Methyl-N-phenylaniline], the AC50 turned out to be 45 µM.

For `CN[C@H]1C[C@@H](N)[C@H](O)[C@@H](O[C@@H]2O[C@H](CO)[C@H](O)[C@@H]3OC4(O[C@H]23)O[C@H]([C@@H](N)CO)[C@H](O)[C@H](O)[C@H]4O)[C@@H]1O` (some centres unmarked) [Hygromycin B], the AC50 stood at 12.9 µM. Take `CC/C=C(\C(=O)N[C@@H]1C(=O)N2C(C(=O)OCOC(=O)C(C)(C)C)=C(COC(N)=O)CS[C@H]12)c1csc(N)n1` [Cefcapene pivoxil hydrochloride]: the AC50 was 49.5 µM. `CCOC(=O)NCCOc1ccc(Oc2ccccc2)cc1` [Fenoxycarb]: the AC50 is 75.9 µM. As for `O=C(N/N=C/c1ccc([N+](=O)[O-])o1)c1ccc(O)cc1` [Nifuroxazide], the AC50 is 13.7 µM.

As for `CC(=O)[C@H]1CC[C@H]2[C@@H]3CC=C4C[C@@H](O)CC[C@]4(C)[C@H]3CC[C@]12C` [Pregnenolone], the AC50 stood at 11.6 µM. In the case of `C/C=C1/C(=O)C[C@H]2[C@@H]3CCC4=CC(=O)CC[C@]4(C)[C@H]3CC[C@]12C` [Guggulsterone E] it was 18 µM; in that of `COc1cc(CNC(=O)CCCC/C=C/C(C)C)ccc1O` [Capsaicin], 34.4 µM; in that of `CCC(C)COC(=O)CC(C)C` (centres unmarked) [2-Methylbutyl isovalerate], 71.8 µM. As for `CCCCCCCCCCCCCCNCCO` [Myralact], the AC50 was 22.8 µM. In the case of `COC(=O)[C@H]1[C@H]2C[C@@H]3c4[nH]c5cc(OC)ccc5c4CCN3C[C@H]2C[C@@H](OC(=O)COc2ccc(OC)cc2)[C@@H]1OC` [Mefeserpine] it was 21.6 µM; in that of `Cc1nc2ccccn2c(=O)c1CCN1CCC(C(=O)c2ccc(F)cc2)CC1` [Pirenperone], 47 µM; in that of `CC(C)(C)c1ccccc1O` [2-tert-Butylphenol], 84.6 µM.

On to `O=C(N/N=C/c1ccccc1O)c1ccncc1` [Salinazid], for which the AC50 came out at 20.5 µM. In the case of `CCOC(=O)NC(=S)Nc1ccccc1NC(=S)NC(=O)OCC` [Thiophanate] it was 47.1 µM; in that of `Cc1cc(C(C)(C)C)c(O)c(C)c1Cn1c(=O)n(Cc2c(C)cc(C(C)(C)C)c(O)c2C)c(=O)n(Cc2c(C)cc(C(C)(C)C)c(O)c2C)c1=O` [Cyanox CY 1790], 66.5 µM; in that of `O=C(/C=C/c1ccc([N+](=O)[O-])cc1)c1ccccc1` [4-Nitrochalcone], 49.3 µM. On to `CCOC(=O)Cn1cccc1-c1nc(-c2ccc(OC)cc2)c(-c2ccc(OC)cc2)s1` [Pamicogrel], for which the AC50 was determined as 14.5 µM.

On to `CCO[Si](C)(CCCOCC1CO1)OCC` (centres unmarked) [Diethoxy(methyl)[3-(oxiran-2-ylmethoxy)propyl]silane], for which the AC50 amounted to 62.6 µM.
